# Measurements: PubChem BioAssay (NCATS)
# Values without a mark were called inactive. Results filed as inconclusive are left out. The source made the active and inactive calls. Unless noted, calls follow the shape of the dose curve; as a rule, active = well fitted curve in the direction sought with a large enough effect; inconclusive = small, poorly fitted or top-dose-only effect, or another doubt; inactive = no such curve, though single readings can be large; an effect the other way counts as inactive or inconclusive.
# Legend:
# [1] = biological target: Rap guanine nucleotide exchange factor 3 (Homo sapiens) (UniProt O95398); assay: Confirmatory qHTS for agonist of cAMP-regulated guanine nucleotide exchange factor 3 (EPAC1) (AID 1645881);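 also: EPAC1 catalysed release of BODIPY-GDP from Rap1B seen as fluorescence loss; 100% = effect of cAMP agonist control; nearly all actives have a fitted effect of over 75% in size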
# Sequence of Rap guanine nucleotide exchange factor 3 (Homo sapiens) (O95398 whole entry, looked up): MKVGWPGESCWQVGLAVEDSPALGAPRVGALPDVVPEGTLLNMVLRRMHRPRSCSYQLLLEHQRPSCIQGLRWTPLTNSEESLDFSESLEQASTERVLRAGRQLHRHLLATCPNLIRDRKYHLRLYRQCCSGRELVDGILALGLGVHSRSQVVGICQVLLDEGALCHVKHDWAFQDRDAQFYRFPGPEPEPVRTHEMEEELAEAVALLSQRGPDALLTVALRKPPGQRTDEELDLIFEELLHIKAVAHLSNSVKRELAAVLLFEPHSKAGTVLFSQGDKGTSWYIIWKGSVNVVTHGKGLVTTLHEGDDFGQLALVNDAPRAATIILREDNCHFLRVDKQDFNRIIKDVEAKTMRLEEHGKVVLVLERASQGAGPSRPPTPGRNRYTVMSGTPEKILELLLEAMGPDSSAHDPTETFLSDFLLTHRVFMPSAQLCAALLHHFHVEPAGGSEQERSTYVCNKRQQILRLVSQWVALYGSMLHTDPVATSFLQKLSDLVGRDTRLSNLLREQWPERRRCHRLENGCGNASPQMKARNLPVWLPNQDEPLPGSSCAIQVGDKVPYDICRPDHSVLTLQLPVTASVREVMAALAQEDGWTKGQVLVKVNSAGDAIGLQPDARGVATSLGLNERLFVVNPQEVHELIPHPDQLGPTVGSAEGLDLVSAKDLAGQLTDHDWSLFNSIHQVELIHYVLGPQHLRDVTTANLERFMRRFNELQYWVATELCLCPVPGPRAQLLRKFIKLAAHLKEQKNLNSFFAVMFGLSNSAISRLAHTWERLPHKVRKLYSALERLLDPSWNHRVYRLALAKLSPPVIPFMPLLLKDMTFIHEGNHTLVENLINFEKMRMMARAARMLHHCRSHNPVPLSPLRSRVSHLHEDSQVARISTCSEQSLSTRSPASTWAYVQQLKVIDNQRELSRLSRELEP
# [2] = biological target: Rap guanine nucleotide exchange factor 4 (Homo sapiens) (UniProt Q8WZA2); assay: Confirmatory qHTS for agonist of cAMP-regulated guanine nucleotide exchange factor 4 (EPAC2) (AID 1645884);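 also: nucleotide exchange releases bodipy-GDP from Rap1 and this lowers its fluorescence; % is scaled to controls: 0 for no effect and ±100 for the full control effect; nearly all actives have a fitted effect of over 65% in size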
# Sequence of Rap guanine nucleotide exchange factor 4 (Homo sapiens) (Q8WZA2 whole entry, looked up): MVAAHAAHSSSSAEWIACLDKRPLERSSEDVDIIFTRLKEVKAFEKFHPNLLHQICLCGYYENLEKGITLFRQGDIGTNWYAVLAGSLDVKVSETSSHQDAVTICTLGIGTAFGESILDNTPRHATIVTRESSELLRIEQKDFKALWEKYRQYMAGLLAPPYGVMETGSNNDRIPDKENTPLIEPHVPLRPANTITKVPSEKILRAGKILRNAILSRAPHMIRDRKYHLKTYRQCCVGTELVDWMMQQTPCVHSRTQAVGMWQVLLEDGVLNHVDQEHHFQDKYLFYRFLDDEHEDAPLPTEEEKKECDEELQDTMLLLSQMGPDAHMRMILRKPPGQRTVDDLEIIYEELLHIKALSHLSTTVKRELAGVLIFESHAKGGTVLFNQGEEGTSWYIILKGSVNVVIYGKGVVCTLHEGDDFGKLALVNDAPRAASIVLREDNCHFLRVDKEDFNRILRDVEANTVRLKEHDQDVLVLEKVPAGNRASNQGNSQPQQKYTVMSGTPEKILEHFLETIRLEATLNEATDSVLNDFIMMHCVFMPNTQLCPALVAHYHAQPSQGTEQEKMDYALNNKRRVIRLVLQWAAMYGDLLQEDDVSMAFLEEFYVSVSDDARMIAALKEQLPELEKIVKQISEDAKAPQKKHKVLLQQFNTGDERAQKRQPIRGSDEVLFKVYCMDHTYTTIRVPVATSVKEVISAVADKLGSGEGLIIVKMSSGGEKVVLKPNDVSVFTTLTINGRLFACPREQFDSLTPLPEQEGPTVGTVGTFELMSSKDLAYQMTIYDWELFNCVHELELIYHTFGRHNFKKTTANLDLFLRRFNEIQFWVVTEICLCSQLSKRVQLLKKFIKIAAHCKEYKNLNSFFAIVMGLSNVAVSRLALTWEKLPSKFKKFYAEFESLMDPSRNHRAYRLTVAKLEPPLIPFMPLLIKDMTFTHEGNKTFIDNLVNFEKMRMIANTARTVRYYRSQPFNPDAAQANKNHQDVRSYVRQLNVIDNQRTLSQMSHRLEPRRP
# [3] = biological target: Cytochrome P450 2D6 (Homo sapiens) (UniProt P10635); assay: qHTS Assay for Inhibitors and Substrates of Cytochrome P450 2D6 (AID 891); also: potency is read from the fitted curve at half-maximal effect; nearly all actives have a fitted effect of over 60% in size
# Sequence of Cytochrome P450 2D6 (Homo sapiens) (P10635 whole entry, looked up): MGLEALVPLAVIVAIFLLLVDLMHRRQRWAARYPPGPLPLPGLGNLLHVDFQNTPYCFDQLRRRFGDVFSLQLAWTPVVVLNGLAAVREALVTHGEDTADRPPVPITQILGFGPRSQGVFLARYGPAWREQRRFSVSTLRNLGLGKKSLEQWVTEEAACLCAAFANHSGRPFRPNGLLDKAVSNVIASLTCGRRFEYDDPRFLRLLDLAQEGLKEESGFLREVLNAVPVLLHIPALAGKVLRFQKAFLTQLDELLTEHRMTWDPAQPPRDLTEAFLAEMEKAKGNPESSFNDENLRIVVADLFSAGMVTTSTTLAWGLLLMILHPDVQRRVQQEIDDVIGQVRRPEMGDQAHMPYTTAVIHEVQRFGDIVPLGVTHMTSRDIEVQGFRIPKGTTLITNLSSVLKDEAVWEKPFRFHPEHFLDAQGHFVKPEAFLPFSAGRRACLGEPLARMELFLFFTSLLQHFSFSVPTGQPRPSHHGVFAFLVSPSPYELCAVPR
# Outline: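 Luminescent read-out of luciferin formed by 5 nM human CYP2D6 demethylating 30 uM Luciferin-ME EGE (Km level) over 60 min at room temperature after NADPH regeneration addition. Data normalized to full inhibition by 1.43 uM quinidine.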
# [4] = biological target: Cytochrome P450 2C19 (Homo sapiens) (UniProt P33261); assay: qHTS Assay for Inhibitors and Substrates of Cytochrome P450 2C19 (AID 899); also: nearly all actives have a fitted effect of over 60% in size; also: potency is read from the fitted curve at half-maximal effect
# Sequence of Cytochrome P450 2C19 (Homo sapiens) (P33261 whole entry, looked up): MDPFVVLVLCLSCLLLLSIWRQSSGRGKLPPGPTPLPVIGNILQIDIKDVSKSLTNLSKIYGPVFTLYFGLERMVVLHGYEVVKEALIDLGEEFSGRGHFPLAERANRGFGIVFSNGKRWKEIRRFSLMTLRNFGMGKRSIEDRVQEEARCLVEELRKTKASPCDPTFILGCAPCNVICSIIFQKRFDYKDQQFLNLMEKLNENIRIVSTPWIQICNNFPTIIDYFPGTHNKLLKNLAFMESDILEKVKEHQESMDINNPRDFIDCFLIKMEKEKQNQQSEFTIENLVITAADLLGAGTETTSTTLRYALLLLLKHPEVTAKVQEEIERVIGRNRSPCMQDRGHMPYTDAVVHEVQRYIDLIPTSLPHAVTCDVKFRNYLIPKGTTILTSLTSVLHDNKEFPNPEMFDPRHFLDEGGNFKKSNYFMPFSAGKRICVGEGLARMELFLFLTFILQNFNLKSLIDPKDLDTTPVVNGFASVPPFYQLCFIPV
# Outline: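 5 nM human CYP2C19 with 10uM Luciferin-H EGE (at KM) in 50mM KPO4, compound preincubated 10 min at 37C, then NADPH regeneration for 60 min at 37C. Luciferin read by luminescence after detection reagent; normalized to 57uM ketoconazole as full inhibition.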
# [5] = Confirmation and Secondary Assay for Modulators of Hemoglobin Beta Chain Splicing at IVS2 705 locus (AID 930);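 also: HeLa cells stably expressing the EGFP-705 splicing reporter; GFP fluorescence per well restored by corrected splicing of the IVS2-705 intron in EGFP; series mostly up to about 46 µM; % of control where 0% means no effect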
# Outline: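 Fluorescence gain (488 nm laser, 500-520 nm PMT) reflects restored correct splicing of a mutant IVS2-705 intron inside EGFP in stably transfected HeLa cells after 2-day compound treatment.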
# [6] = qHTS Assay for Identification of Small Molecule Agonists for Hypoxia Response Element Signaling Pathway (AID 914; active = well fitted activation curve with a large enough effect in the signal ratio, with a control signal flat, not every such curve was filed as active; the % refers to the signal ratio; also: potency is read from the fitted curve at half-maximal effect; as to activation: % of control where 0% means no effect); details: ME-180 (cervical carcinoma) HRE-bla reporter, beta-lactamase ratio, CoCl2, 17 h; activation: hits give high values
# Outline: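 A beta-lactamase reporter under hypoxia response element control in ME-180 cells served as the system. Compound titrations plus EC50 CoCl2 ran 17 h at 37 degrees Celsius; AC50 values were fitted from %Activity.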
# [7] = biological target: Cytochrome P450 2C9 (Homo sapiens) (UniProt P11712); assay: qHTS Assay for Inhibitors and Substrates of Cytochrome P450 2C9 (AID 883); also: nearly all actives have a fitted effect of over 60% in size; also: potency is read from the fitted curve at half-maximal effect; as to activity change, negative = inhibition: % is scaled to controls: 0 for no effect and ±100 for the full control effect
# Sequence of Cytochrome P450 2C9 (Homo sapiens) (P11712 whole entry, looked up): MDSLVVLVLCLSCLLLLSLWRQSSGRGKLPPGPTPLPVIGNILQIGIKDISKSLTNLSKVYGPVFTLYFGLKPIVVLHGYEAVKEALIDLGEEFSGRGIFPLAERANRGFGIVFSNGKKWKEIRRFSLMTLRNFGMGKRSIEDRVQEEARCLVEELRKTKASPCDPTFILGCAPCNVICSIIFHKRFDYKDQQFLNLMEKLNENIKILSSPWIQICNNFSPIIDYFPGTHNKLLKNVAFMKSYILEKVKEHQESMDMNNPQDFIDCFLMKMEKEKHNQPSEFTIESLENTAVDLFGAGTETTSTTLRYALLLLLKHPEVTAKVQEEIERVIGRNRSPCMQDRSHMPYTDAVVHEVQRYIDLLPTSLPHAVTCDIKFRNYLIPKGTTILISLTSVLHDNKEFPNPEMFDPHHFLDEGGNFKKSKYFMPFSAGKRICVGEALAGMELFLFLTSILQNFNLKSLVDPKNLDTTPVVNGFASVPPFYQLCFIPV
# Outline: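 Human CYP2C9 (10nM) with Luciferin-H at 100uM (its KM) in 25mM KPO4; compound preincubated 10 min at 37C, then NADPH regeneration for 60 min at 37C. Luciferin read by luminescence after detection reagent; normalized to 57uM sulphaphenazole as full inhibition.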
# [8] = Cell Viability - BJ (AID 421; calls by dose curve;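 also: potency is read from the fitted curve at half-maximal effect; cells exposed to compound for 40 hours at 37 °C before readout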); details: BJ fibroblast viability, qHTS
# Outline: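 Quantitative HTS: ATP depletion in BJ cells after 40 hr compound exposure in complete culture medium, detected with CellTiter-Glo; AC50 from standard Hill fits.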
# [9] = Cell Viability - Jurkat (AID 426;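 active = dose-dependent loss of cell ATP signal giving a full or clear fitted curve, ranked by lower potency value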;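 also: potency is read from the fitted curve at half-maximal effect; cells exposed to compound for 40 hours at 37 °C before ATP read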); details: qHTS
# Outline: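 Cytotoxicity taken as drop in cellular ATP (CellTiter-Glo luminescence, 20 min room temperature) after 40 hr, 37C treatment of 5000 Jurkat Clone E6-1 cells per well; concentration-response fitted with Hill equation for AC50.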
# [10] = Cell Viability - Hek293 (AID 427;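 active = compounds whose dose-response curve shows a full or clear partial loss of cell viability, called from curve shape rather than a numeric limit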;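 also: potency is read from the fitted curve at half-maximal effect; cells exposed to compound for 40 hours at 37 °C before reading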); details: qHTS
# Outline: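 AC50 values derive from Hill-modelled concentration-response of ATP-based luminescence, normalized between DMSO-only and 100 uM tamoxifen controls. Cells were exposed in complete culture medium for 40 hr at 37 °C before detection.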
# [11] = Cell Viability - HepG2 (AID 433; calls by dose curve;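 also: potency is read from the fitted curve at half-maximal effect; cells exposed to compound for 40 hours; potency for ATP loss meaning cytotoxicity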); details: qHTS
# Outline: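 Cytotoxicity read as ATP loss (CellTiter-Glo luminescence) after 40 hr compound exposure of HepG2, 1500 cells/well, 37 °C. AC50 by Hill equation; 0% set by DMSO, 100% inhibition by 100 uM tamoxifen.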
# [12] = Cell Viability - MRC5 (AID 434; calls by dose curve;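 also: potency is read from the fitted curve at half-maximal effect; cells exposed to compound for 40 hours at 37 °C; potency reflects cytotoxicity seen as loss of intracellular ATP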); details: MRC5 lung fibroblast viability, qHTS
# Outline: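 ATP luminescence read-out (CellTiter-Glo, 20 min RT) after 40 hr, 37 °C compound exposure of 1500 MRC5 cells/well. Data normalized to DMSO (basal) and 100 uM tamoxifen (100% inhibition); AC50 from standard Hill equation.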
# [13] = Cell Viability - SK-N-SH (AID 435; calls by dose curve; also: potency is read from the fitted curve at half-maximal effect); details: SK-N-SH neuroblastoma cell viability qHTS
# Outline: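 qHTS cytotoxicity: CellTiter-Glo ATP luminescence after 40 h compound exposure of human neuroblastoma SK-N-SH cells at 37 °C. AC50 derived by Hill-equation fitting, with DMSO as basal and 100 uM tamoxifen as full inhibition.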
# [14] = Cell Viability - N2a (AID 540);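 also: plate controls were DMSO alone for no effect and tamoxifen control for full effect; nearly all actives have a fitted effect of over 45% in size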
# Outline: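 CellTiter-Glo ATP luminescence, read 20 min after reagent at room temperature, reported viability following 40 h compound treatment at 37 °C. N2a mouse neuroblastoma cells seeded 1500/well; Hill equation gave AC50.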
# [15] = Cell Viability - NIH 3T3 (AID 541);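 also: cells exposed to compound for 40 hours; plate controls were DMSO alone for no effect and tamoxifen positive control for full effect; nearly all actives have a fitted effect of over 25% in size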
# Outline: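 Intracellular ATP (CellTiter-Glo luminescence, 20 min at room temperature) measured after 40 hr compound exposure at 37 °C of 1000 NIH 3T3 mouse fibroblasts/well in complete medium; AC50 derived by Hill-equation modelling of qHTS concentration-response curves.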
# [16] = Cell Viability - HUV-EC-C (AID 542);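 also: cells exposed to compound for 40 hours; % is scaled to controls: 0 for no effect and ±100 for the full control effect; nearly all actives have a fitted effect of over 35% in size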
# Outline: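 CellTiter-Glo luminescence measured ATP loss in HUV-EC-C cells (1000/well) after 40 hr compound exposure at 37 °C, in complete culture medium. Concentration-response data were Hill-fitted to give AC50.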
# [17] = Cell Viability - H-4-II-E (AID 543);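 also: cells exposed to compound for 40 hours; % is scaled to controls: 0 for no effect and ±100 for the full control effect; nearly all actives have a fitted effect of over 35% in size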
# Outline: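 CellTiter-Glo luminescence (intracellular ATP) measured after 40 h compound exposure at 37 °C in H-4-II-E rat hepatoma cells seeded at 1500/well. Values are AC50s fitted with the standard Hill equation.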
# [18] = Cell Viability - SH-SY5Y (AID 544);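 also: cells exposed to compound for 40 hours; 0% = DMSO alone and -100% = 100 µM tamoxifen; nearly all actives have a fitted effect of over 55% in size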
# Outline: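 Cytotoxicity measured via ATP-dependent luciferase luminescence (CellTiter-Glo) following 40 h, 37 °C exposure of 1500 SH-SY5Y cells per well. Concentration-response data were fitted with the standard Hill equation to give AC50.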
smiles,measurement,setting,value
Cc1ccccc1-c1nccc(Nc2ccc(F)cc2)n1,outcome,[1],inactive
same,outcome,[2],inactive
CCNc1ncc2nc(CCc3ccccc3)c(=O)n(CCOC)c2n1,Potency,[3],0.398 µM (active)
Cc1nc2cnc(N3CCNCC3)nc2n(Cc2ccc(F)cc2)c1=O,Potency,[4],inactive
COc1ccccc1CNc1ncnc2ccc(-c3ccccc3CN(C)C)cc12,Potency,[3],2.51 µM (active)
same,outcome,[5],inactive
O=c1c(-c2ccc(F)cc2)nc2cnc(N3CCNCC3)nc2n1-c1ccccc1,Potency,[4],inactive
COCCn1c(=O)c(-c2cn(C)c3ccccc23)nc2cnc(N3CCNCC3)nc21,Potency,[6],3.16 µM (active)
Clc1ccccc1-c1nc(N2CCNCC2)c2ccccc2n1,activation,[6],16.5%
same,outcome,[5],inactive
COc1ccc(CNc2ncnc3ccc(-c4ccccc4OC)cc23)c(OC)c1,Potency,[7],0.398 µM (active)
CN1CCN(c2ncc3nc(CCc4ccccc4)c(=O)n(Cc4ccc(F)cc4)c3n2)CC1,activation,[6],-6.17%
CN1CCN(c2nc(-c3ccc(N(C)C)cc3)nc3ccccc23)CC1,"activity change, negative = inhibition",[7],9.44% [at 2.29 µM]
same,Potency,[3],3.16 µM (active)
same,Potency,[4],inactive
same,outcome,[5],inactive
CN1CCN(c2nc(-c3ccccc3C(F)(F)F)nc3ccccc23)CC1,activation,[6],-4.44%
CN1CCN(c2ncc3nc(-c4ccccc4)c(=O)n(CCc4ccccc4)c3n2)CC1,Potency,[7],3.16 µM (active)
same,Potency,[6],3.16 µM (active)
COc1ccc(-c2nc3cnc(N4CCN(C)CC4)nc3n(-c3ccc(OC)cc3)c2=O)cc1,Potency,[6],3.16 µM (active)
O=c1c(-c2ccccc2)nc2cnc(N3CCNCC3)nc2n1C1CC1,Potency,[7],0.158 µM (active)
same,Potency,[6],3.16 µM (active)
CN(C)c1ccc(-c2nccc(NCCN3CCOCC3)n2)cc1,activation,[6],-5.52%
same,outcome,[5],inactive
CC(C)(c1cc(Br)c(O)c(Br)c1)c1cc(Br)c(O)c(Br)c1,Potency,[8],> 92 µM
same,Potency,[9],> 92 µM
same,Potency,[10],> 92 µM
same,Potency,[11],> 92 µM
same,Potency,[12],> 92 µM
same,Potency,[13],> 92 µM
same,outcome,[14],inactive
same,outcome,[15],inactive
same,outcome,[16],inactive
same,outcome,[17],inactive
same,outcome,[18],inactive
Cc1cccc(CNc2ncnc3ccc(-c4ccccc4CN(C)C)cc23)c1,outcome,[5],inactive
COc1cccc(Cn2c(=O)c(-c3ccccc3)nc3cnc(N4CCNCC4)nc32)c1,Potency,[6],3.16 µM (active)
O=S(=O)(c1ccccc1)N1CCC[C@@]2(CCN(c3ccncc3)C2)C1,Potency,[4],0.398 µM (active)
COCCn1c(=O)c(-c2cc(F)cc(F)c2)nc2cnc(N3CCNCC3)nc21,Potency,[7],1.26 µM (active)
c1cncc(-c2nc(N3CCNCC3)c3ccccc3n2)c1,Potency,[3],7.94 µM (active)
COCCn1c(=O)c(CCc2ccccc2)nc2cnc(OC)nc21,Potency,[4],0.794 µM (active)
